Compound activity (PubChem BioAssay)
The full list was thinned out, with hits kept by preference.
ST2 inh: inhibitors of human ST2 (IL1RL1) binding to IL-33, primary screen, biochemical, AlphaLISA | Interleukin-1 receptor-like 1 (Homo sapiens), Q01638 | inhibition, % for hits at 17 µM | AlphaLISA ST2-Fc/biotin-IL-33 interaction, 1 h | hit rate 2.3% among 78,000; in the data active means inhibition above about 30%
Target sequence (Q01638 whole entry, looked up): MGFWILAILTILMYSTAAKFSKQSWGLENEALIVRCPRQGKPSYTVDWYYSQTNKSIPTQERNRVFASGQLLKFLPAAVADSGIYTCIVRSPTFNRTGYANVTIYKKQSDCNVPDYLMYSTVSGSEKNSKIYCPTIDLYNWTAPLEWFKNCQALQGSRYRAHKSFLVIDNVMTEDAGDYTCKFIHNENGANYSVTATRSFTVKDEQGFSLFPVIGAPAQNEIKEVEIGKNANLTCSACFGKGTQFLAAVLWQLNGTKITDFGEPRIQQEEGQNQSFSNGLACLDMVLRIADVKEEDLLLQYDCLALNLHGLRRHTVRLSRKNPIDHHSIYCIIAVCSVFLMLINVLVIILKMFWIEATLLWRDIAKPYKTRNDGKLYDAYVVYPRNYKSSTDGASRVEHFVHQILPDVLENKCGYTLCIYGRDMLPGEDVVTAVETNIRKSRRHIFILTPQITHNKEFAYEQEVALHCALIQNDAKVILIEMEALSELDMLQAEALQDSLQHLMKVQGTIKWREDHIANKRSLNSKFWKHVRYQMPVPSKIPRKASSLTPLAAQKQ
Numbers stand for hits; . = inactive; ! = repeats disagree.

SMILES	ST2 inh
COc1ccc(/C=C2\SC(N3CCOCC3)=NC2=O)c(OC)c1	.
O=c1/c(=C/c2cccnc2)sc2n1CN(c1cccc(C(F)(F)F)c1)CN=2	.
Cc1nc2sc(C(c3ccc(Cl)cc3)N3CCCC(C)C3)c(O)n2n1 (configuration not stated)	.
COc1cc(NC(=O)C(C)(C)Oc2ccc(Cl)cc2)c(OC)cc1Cl	.
CC(C)c1ccc(NC(=O)O[C@@H]2CO[C@H]3[C@@H]2OC[C@@H]3NC(=S)Nc2ccccc2)cc1	.
COc1cccc(C2CCN2Cc2c(C)n(CC(N)=O)c3ccccc23)c1 (configuration not stated)	.
Cc1cc(C(F)(F)F)c(C#N)c(SCC(=O)c2ccc([N+](=O)[O-])cc2)n1	60%
COc1ccc(-c2nn(-c3ccccc3C)cc2CNCCN2CCOC2=O)cc1F	.
Cc1ccc(C2(O)CCN(CC(=O)N3CCOc4ccccc43)CC2)nc1	.
Cc1cccc(C2=N/C(=C\c3cccc([N+](=O)[O-])c3)C(=O)O2)c1	.
CCOc1cc(/C=C2/NC(=O)NC2=O)ccc1OCc1ccccc1C#N	.
COc1ccc2cc3cc(C(=O)Nc4cccc(SC)c4)oc3nc2c1	34%!
O=C(O)CSc1nnc(Cc2cccnc2)n1-c1cccc(Cl)c1	.
Cc1cccc(C2=N/C(=C\c3ccccc3)C(=O)O2)c1	46%
Cc1ccc(Cl)cc1NS(=O)(=O)c1ccc2[nH]c(=O)c(=O)[nH]c2c1	.
N#Cc1ccc(/C=C2\NC(=O)N(Cc3ccc(Cl)cc3)C2=O)cc1	30%
CC(C)C(Cn1ccnc1)NC(=O)c1ccccc1N1CCOCC1 (configuration not stated)	.
N#Cc1ccc(Oc2ccc(C(=O)Nc3ccccc3)cc2)cc1	.
COc1ccc2nc3oc(C(=O)N4CCOCC4)cc3cc2c1	.
COc1cc(/C=C2\SC(=Nc3c(C)n(C)n(-c4ccccc4)c3=O)NC2=O)ccc1O	.
Cc1nn(-c2ccccc2)c2c1C(C(=O)NC1CCCC1)N(Cc1cccnc1)C(=O)CS2 (configuration not stated)	.
O=C(CC[C@@H]1CNC(=O)[C@@H]2C[C@H](NC(=S)Nc3ccccc3)CN12)NC1CC1	.
Cc1nn(-c2ccccc2)c2c1C(c1ccc([N+](=O)[O-])o1)C(C#N)=C(N)O2 (configuration not stated)	39%
O=C1CSC(c2ccccc2)N1c1ccc(F)c(Cl)c1 (configuration not stated)	.
COCC(NC(=O)c1sc(C)nc1-c1ccccc1)c1ccnn1C (configuration not stated)	.
SMILES	ST2 inh
CN(C)c1nc2c(c(-c3ccccc3CN3CCOCC3)n1)CCCC2	.
COc1ccccc1/C=C/CN1CCC(N2CCCC(C(=O)NC3CC3)C2)CC1 (configuration not stated)	.
Cn1c(=O)cc(SCC(=O)NC2CCCc3ccccc32)c2ccccc21 (configuration not stated)	.
Cc1c(N=Cc2cc([N+](=O)[O-])ccc2N2CCCC2)c(=O)n(-c2ccccc2)n1C	36%
Cc1ccc2[nH]c(CNC(C)c3cnn(-c4cccc(F)c4)c3C)c(C)c2c1 (configuration not stated)	32.0%
O=C(Nc1cccc(Cl)c1)C(O)c1ccccc1 (configuration not stated)	.
CCN1C(=O)/C(=C2/Sc3ccc(OC)cc3N2C)SC1=Nc1ccc(C(C)=O)cc1	.
CC1=NN(c2ccc(Cl)c(C(=O)O)c2)C(=O)/C1=C\c1ccc(-c2cccc([N+](=O)[O-])c2)o1	.
Cc1ccc(Cn2nc(C)c(NC(=O)CCCn3nc([N+](=O)[O-])cc3C)c2C)cc1	.
Cc1ccc(C2(O)CCN(S(=O)(=O)c3ccc(C)c(F)c3)CC2)nc1	.
CCCCn1c(CN2CCCC(OCc3ccccc3)C2)cnc1S(=O)(=O)CC (configuration not stated)	.
Cc1ccc(NC(=O)COc2ccc(Cl)cc2)c([N+](=O)[O-])c1	.
CCn1c(=O)ccc2cc(OC)ccc21	31.0%
CCc1cc(CN(CC)CC)[nH]n1	.
O=C1CC(c2cccs2)CC2=C1C(c1cc(F)ccc1F)Nc1ccccc1N2 (configuration not stated)	.
NNc1nc2ccccc2s1	68.0%
CCSCCOC(=O)C1=C(C)NC2=C(C(=O)C(C(=O)OC)C(C)C2)C1c1ccc(OC)cc1 (configuration not stated)	.
Cc1ccccc1N1CCN(Cc2ccc(Br)s2)CC1	.
O=C(Nc1cc(Cl)cc(Cl)c1)c1ccccc1Cl	.
Cc1ccc(-n2c(=O)c3sccc3n(CC(=O)NCc3ccccc3Cl)c2=O)cc1F	.
Cc1ccc2ncnc(Nc3ccccc3Cl)c2c1	.
CN1CCN(c2nc(-c3cccs3)cc(C(F)(F)F)n2)CC1	.
CCOc1ccc(CC(=O)N2CCN=C2SCc2ccccc2C)cc1	.
O=C1N=C(N2CCOCC2)S/C1=C/c1ccc(-c2ccccc2)o1	34%
Cc1nc2c3c(-c4ccccc4)nc(N4CCCC4)nc3nn2c(C)c1CCC(=O)O	.
COc1cc2c(C(=O)N3CCC4(CC3)OCCO4)cn(CC(C)C)c(=O)c2cc1OC	.
